# About 79,000 compounds went through this panel and 15% of them were active in at least one assay; those are over-represented in the sample as a whole. Values without a mark were called inactive. The source made the active and inactive calls. No stated cut-off is given here; in the data, active means growth inhibition above about 70%; inactive means the rest.
# Assays:
# [1] = NCI Yeast Anticancer Drug Screen. Data for the rad50 strain (AID 155);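 further: 0% = growth of vehicle-only cultures of the same strain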; conditions: S. cerevisiae rad50 strain growth inhibition, stronger effect = higher value
# Procedure, shortened: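 Growth of the mutant yeast was measured after compound exposure and referenced to vehicle-treated cultures.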
# [2] = NCI Yeast Anticancer Drug Screen. Data for the mec2-1 strain (AID 157); conditions: S. cerevisiae mec2-1 strain, stronger effect = higher value
# Procedure, shortened: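 Readout is yeast growth inhibition, normalised to vehicle-treated controls, in the mec2-1 strain exposed to compound.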
# [3] = NCI Yeast Anticancer Drug Screen. Data for the sgs1 mgt1 strain (AID 161);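 further: 0% = growth of cultures given vehicle only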; conditions: S. cerevisiae sgs1 mgt1 strain, stronger effect = higher value
# Procedure, shortened: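 This yeast growth screen uses a strain with defined DNA-repair lesions; compound-treated growth is compared with vehicle-treated growth.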
# [4] = NCI Yeast Anticancer Drug Screen. Data for the cln2 rad14 strain (AID 165);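 further: 0% = growth equal to vehicle treated cultures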; conditions: S. cerevisiae cln2 rad14 strain, stronger effect = higher value
# Procedure, shortened: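 Relative to vehicle controls, growth inhibition of compound-treated cln2 rad14 yeast was recorded.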
# [5] = NCI Yeast Anticancer Drug Screen. Data for the bub3 strain (AID 167); conditions: S. cerevisiae bub3 mutant strain, stronger effect = higher value
# Procedure, shortened: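 Whole-cell yeast assay. The mutant strain was incubated with compounds, and growth inhibition was determined by comparison with vehicle-treated cells.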
# [6] = NCI Yeast Anticancer Drug Screen. Data for the mlh1 rad18 strain (AID 175); conditions: S. cerevisiae mlh1 rad18 strain growth inhibition, stronger effect = higher value
# Procedure, shortened: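 Test agents were incubated with a yeast strain of defined genotype (DNA damage repair defect). Inhibition of growth was derived by comparison with vehicle-exposed cultures.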
# [7] = at 5.0 µM (retest, dose inferred, filed as 0.5)
# [8] = at 50.0 µM (retest, dose inferred, filed as 5.0)
SMILES,"growth inhibition [1, 7]","growth inhibition [1, 8]",growth inhibition ([1]; at 50.0 µM),"growth inhibition [2, 7]","growth inhibition [2, 8]",growth inhibition ([2]; at 50.0 µM),"growth inhibition [3, 7]","growth inhibition [3, 8]",growth inhibition ([3]; at 50.0 µM),"growth inhibition [4, 7]","growth inhibition [4, 8]",growth inhibition ([4]; at 50.0 µM),"growth inhibition [5, 7]","growth inhibition [5, 8]",growth inhibition ([5]; at 50.0 µM),"growth inhibition [6, 7]","growth inhibition [6, 8]",growth inhibition ([6]; at 50.0 µM)
O=C1C=CC(=O)N1C1c2ccccc2-c2ccccc21,99% (active),99% (active),99.5% (active),100% (active),100% (active),99.1% (active),99% (active),100% (active),99.5% (active),77% (active),99% (active),98% (active),100% (active),100% (active),99.5% (active),99% (active),99% (active),97.1% (active)
Nc1ccc2nc3c(nc2c1)C(=O)c1ccccc1-3,47%,93% (active),85.5% (active),10%,93% (active),86.5% (active),19%,88% (active),85% (active),32%,90% (active),83% (active),15%,94% (active),87.6% (active),21%,93% (active),89.5% (active)
CCN(CC)CCNc1ccc2nnn3c4ccc([N+](=O)[O-])cc4c(=O)c1c23,16%,35%,66.5%,1%,12%,26%,5%,15%,66%,24%,27%,36.2%,9%,35%,37.9%,11%,30%,76% (active)
Cn1cc(NC(=O)c2cc(NC(=O)CCCCCCCCCCC(=O)Nc3cc(C(=O)Nc4cc(C(=O)NCCC(=N)N)n(C)c4)n(C)c3)cn2C)cc1C(=O)NCCC(=N)N,92% (active),98% (active),89.5% (active),95% (active),98% (active),92% (active),95% (active),99% (active),92% (active),72% (active),97% (active),91.4% (active),96% (active),98% (active),91% (active),92% (active),97% (active),90.2% (active)
Oc1ccccc1/C=N/NC(=S)NC12CC3CC(CC(C3)C1)C2,7%,19%,81.3% (active),14%,11%,29.6%,27%,19%,64.4%,-38%,20%,31.1%,21%,21%,42.8%,10%,41%,85.9% (active)
O=C=Nc1ccccc1-c1ccc([N+](=O)[O-])cc1Cl,-1%,20%,73.2% (active),32%,62%,37.6%,8%,44%,21.9%,-5%,-2%,68.8%,36%,42%,83.7% (active),40%,62%,84.2% (active)
CCC/C(=N\NC(=S)N1CCCCCC1)c1ccccn1,69%,97% (active),90.3% (active),77% (active),97% (active),93.5% (active),72% (active),97% (active),90.9% (active),66%,97% (active),91.7% (active),90% (active),96% (active),90.7% (active),82% (active),96% (active),90.2% (active)
N#CCCN(CCCN1CCOCC1)C(=S)Nc1cccc(C(F)(F)F)c1,34%,44%,42.9%,23%,33%,35.8%,41%,37%,71.1% (active),41%,60%,59.5%,49%,58%,49.8%,48%,61%,36%
Oc1ccc(CNCc2ccccc2)c2cccnc12,20%,98% (active),98.4% (active),4%,97% (active),97% (active),0%,98% (active),96.2% (active),-26%,96% (active),94.6% (active),-5%,99% (active),98.1% (active),4%,99% (active),98.2% (active)
O=CNNC(=O)Nc1ccc(Cl)cc1,19%,25%,-1.5%,10%,14%,-3.75%,20%,11%,-8.8%,32%,19%,22.1%,4%,0%,14.6%,20%,21%,7.2%
CC(N)C(O)c1ccc2ccc3ccccc3c2c1 (stereo not given),-35%,96% (active),63.7%,0%,96% (active),3.65%,0%,96% (active),64.8%,-13%,36%,38.7%,6%,97% (active),66.9%,11%,98% (active),58.1%
Clc1ccc2[nH]c(-c3ccccc3)c(-c3ccccn3)c2c1,81% (active),94% (active),96.2% (active),80% (active),98% (active),94.5% (active),93% (active),98% (active),97.7% (active),81% (active),97% (active),94% (active),93% (active),97% (active),96.7% (active),96% (active),97% (active),95.4% (active)
Nc1nc(N)c2nc(CNc3ccc(C(=O)NC(CCC(=O)O)C(=O)O)cc3)cnc2n1 (stereo not given),-4%,30%,64.8%,-3%,91% (active),97.8% (active),-2%,-19%,34.5%,5%,-47%,-48.9%,0%,-47%,74.8% (active),-1%,-19%,83.5% (active)
O=C(CCSCCC(=O)NNc1ccccc1)NNc1ccccc1,4%,32%,24.4%,-1%,28%,3.5%,4%,37%,20.4%,6%,23%,23.4%,7%,44%,-14.7%,15%,58%,35.9%
Oc1ccc2ccc3ccccc3c2c1,5%,99% (active),99.5% (active),2%,99% (active),99.5% (active),5%,99% (active),99.5% (active),-3%,99% (active),99.5% (active),-3%,98% (active),99.5% (active),2%,99% (active),99.5% (active)
C=C1C[C@@]2(OC)OCC[C@H]3C(C)=CCC(C1=O)[C@]32C(=O)OC (stereo not given in full),12%,96% (active),98.5% (active),15%,98% (active),92.7% (active),15%,98% (active),99.1% (active),6%,93% (active),96.8% (active),-5%,98% (active),98.7% (active),4%,97% (active),99% (active)
COc1ccc(NC(=O)OC(C)C)c(OC)c1,2%,10%,-2.75%,-4%,4%,6.45%,-3%,7%,-21.4%,5%,2%,45.4%,15%,42%,18.4%,3%,8%,-10.8%
CCCCC(CC)(CCC)CCN (stereo not given),1%,93% (active),1.65%,1%,65%,1.75%,1%,30%,16.6%,4%,36%,32%,-3%,67%,-5.95%,-1%,83% (active),31.4%
CC(=O)OC1CCC23COC(CC(C)C2C)C3(Br)C1 (stereo not given),-5%,12%,-19.5%,13%,8%,4.2%,2%,8%,1.4%,-2%,-5%,52.3%,6%,1%,-4.55%,3%,-4%,1.7%
CCN(CC)Cc1c(-c2ccccc2)oc(-c2ccccc2)c1CN(CC)CC,-15%,33%,64.7%,1%,2%,-0.45%,-15%,33%,-5.75%,-2%,-1%,-9.8%,1%,8%,36.4%,2%,32%,67.4%
